# The campaign covered roughly 16,000 compounds. About 5,100 (32%) were called active. About 25% were inconclusive and are not listed. This is one part of the list. Unmarked numbers belong to inactive results. Calls come from the whole dose curve; as a rule, active = well fitted curve in the direction sought with a large enough effect; inconclusive = small, poorly fitted or top-dose-only effect, or effect the other way; inactive = no such curve, though single readings can be large or run the other way.
# Target: Cytochrome P450 3A4 (Homo sapiens) (UniProt P08684)
# Sequence (P08684 whole entry, looked up): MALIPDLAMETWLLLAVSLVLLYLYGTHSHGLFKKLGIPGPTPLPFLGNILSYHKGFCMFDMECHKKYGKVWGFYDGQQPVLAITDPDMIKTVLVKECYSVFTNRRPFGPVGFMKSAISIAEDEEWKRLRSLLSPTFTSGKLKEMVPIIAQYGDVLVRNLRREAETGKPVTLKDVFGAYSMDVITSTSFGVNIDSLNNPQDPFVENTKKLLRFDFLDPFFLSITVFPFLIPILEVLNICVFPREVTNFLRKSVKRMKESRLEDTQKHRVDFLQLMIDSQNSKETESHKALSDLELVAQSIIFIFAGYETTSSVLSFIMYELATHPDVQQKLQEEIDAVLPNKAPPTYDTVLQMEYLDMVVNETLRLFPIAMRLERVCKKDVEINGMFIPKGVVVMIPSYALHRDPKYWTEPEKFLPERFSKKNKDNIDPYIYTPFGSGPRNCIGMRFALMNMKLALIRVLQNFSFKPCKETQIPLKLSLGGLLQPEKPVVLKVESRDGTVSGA
# Test: Cytochrome panel assay with activity outcomes
# Settings: recombinant CYP, pro-luciferin dealkylation, luminescence, p450-cyp3a4; series mostly up to 57.1 µM; activity, negative = inhibition: at the top concentration
# % is set by controls: 0 for no effect and ±100 for the full control effect.
Structure (SMILES),"activity, negative = inhibition",AC50
Cc1ccc(S(=O)(=O)N[C@@H](CCc2ccccc2)CC(=O)C(C)(C)C)cc1,,1.58 µM (active)
COc1ccc(-n2c(C)cc(C=O)c2C)cc1Cl,6.7% [at 2.29 µM],
N[C@@H](Cc1ccccc1)C(=O)O,-6.07% [at 11.4 µM],
O=c1c(-c2ccc(Cl)cc2)nc2cnc(N3CCOCC3)nc2n1C1CC1,-0.899% (inactive),
CCNc1ncc2nc(-c3ccc(F)cc3)c(=O)n(C)c2n1,7.57% (inactive),
O=C(Nc1ccc(N2CCCCC2)cc1)c1cncc(Br)c1,,1.41 µM (active)
O=[N+]([O-])c1ccc(N2CCOCC2)nc1,-4.02% [at 2.29 µM],
Cc1cccc(CNc2cc(-c3ccccc3CN(C)C)ncn2)c1,,15.8 µM (active)
O=[N+]([O-])c1ccc(C=Nc2ccc(Cl)cc2Cl)s1,-29.3% (inactive),
C[C@@H](C(=O)Nc1ccc2ccccc2c1)[C@H]1C[C@]1(C)[C@H](NS(=O)(=O)c1ccc2ccccc2c1)c1ccccc1,,7.94 µM (active)
O=C(CSc1nnc2c3ccccc3c3ccccc3c2n1)Nc1ccccc1,1.75% [at 2.29 µM] (inactive),
Cc1ccc(C(=O)NCCNc2ccc(Cl)cc2[N+](=O)[O-])o1,,6.31 µM (active)
Cn1cc(-c2nc3cncnc3n(-c3ccccc3)c2=O)c2ccccc21,,10 µM (active)
COc1cccc(C(C#N)N2N=C(C)CC2(C)C)c1O (stereo not drawn),-11.6% (inactive),
NC(=O)C1CCN(C(=O)CN2C(=O)c3ccccc3S2(=O)=O)CC1,-1.28% (inactive),
Cc1cnc(CNc2nc(-c3ccc4c(c3)OCO4)nc3ccccc23)cn1,,0.794 µM (active)
CCN(CC)CCCNC(=O)CC1Sc2ccccc2NC1=O (stereo not drawn),6.35% (inactive),
COc1cccc([C@H](O)Cn2cc(-c3ccc(CON=C(C)C)cc3)nn2)c1,-19.8% [at 11.4 µM],
Cc1c(Cl)c(S(N)(=O)=O)cc2c1=NC=NS=2(=O)O,-13% [at 11.4 µM],
Cc1nn(C)c(Cl)c1NC(=O)OCc1ccc(F)cc1,-35.1% (inactive),
CO/N=C\c1ccc(C(=O)N2[C@H](c3ccc(C)cc3)[C@@H](C)CC[C@H]2C(=O)OC)cc1,,3.16 µM (active)
Cc1[nH]nc(-c2ccc(O)cc2O)c1-c1ccc(Cl)cc1,,3.55 µM (active)
Cc1ccccc1-c1cncnc1NC1CCNCC1,,15.8 µM (active)
CCC#CCOCC(=O)Nc1ccccc1,19.9% (inactive),

Structure (SMILES),"activity, negative = inhibition",AC50
CC(C)c1cccc2cc3c(nc12)-c1cccc(=O)n1C3,,15.8 µM (active)
O=C(NC(=S)Nc1nc(-c2ccc(Br)cc2)cs1)c1cccnc1,-14.3% [at 2.29 µM],
CCNc1ncc2nc(CCc3ccccc3)c(=O)n(Cc3ccc(F)cc3)c2n1,,2.51 µM (active)
C=CC[C@@H]1C=C[C@H](O/N=C\[C@@H](C)[C@H](OCc2ccccc2)C(C)C)[C@H](CO)O1,,3.98 µM (active)
O=C(Cc1ccccc1)NC(=S)Nc1cc(C(F)(F)F)ccc1Cl,-7.93% [at 2.29 µM],
COc1ccc2c(Cl)c(-c3nnco3)sc2c1,,7.08 µM (active)
C[C@@H](/C=C\c1cccc(Oc2ccc(F)cc2)c1)N(O)C(N)=O,,1 µM (active)
CCC(=O)O[C@H](CC(=O)O)C[N+](C)(C)C,-19.2% (inactive),
CCn1c2ccccc2c2cc(NS(=O)(=O)c3ccccc3C)ccc21,,1 µM (active)
COC(=O)[C@@]1(Cc2ccccc2)[C@H]2c3cc(C(=O)N4CCCC4)n(Cc4ccccn4)c3C[C@H]2CN1C(=O)c1ccccc1,,2 µM (active)
O=C(COc1ccccc1)Nc1cc(C(F)(F)F)ccc1N1CCCC1,,3.98 µM (active)
COc1ccc(OC(=O)c2ccncc2)cc1,-18.8% (inactive),
COc1ccc(CC(=O)Nc2cccc(/C(C)=N/NC(=O)c3cccc([N+](=O)[O-])c3)c2)cc1,,2 µM (active)
COC(=O)COc1ccc2c(-c3cccc([N+](=O)[O-])c3)cc(=O)oc2c1,-28.1% (inactive),
Cc1ccc(C(=O)Nc2ccc3nccnc3c2)cc1,,14.1 µM (active)
N[C@H](C(=O)O)c1ccc(O)c(C(=O)O)c1,-10.6% (inactive),
O=C(Nc1ccccc1Cl)c1ccccc1Cl,1.04% (inactive),
CCOc1cc(C)ccc1OCc1nnc(SCC(=O)c2cccc([N+](=O)[O-])c2)n1CC,,2.82 µM (active)
NC([N-]/N=C/c1ccccn1)=[S]=[Fe].O=S(=O)(O)O,-4.8% [at 11.4 µM],
c1ccc2c(CSCc3cccc4ccccc34)cccc2c1,-3.97% [at 11.4 µM],
CCN(CC)C(=O)CSc1nnc(-c2ccncc2)n1N,-8% (inactive),
COc1cccc(-c2ccc3ncnc(NCc4cnc(C)cn4)c3c2)c1,,7.94 µM (active)
c1ccc(Cc2nnc(Sc3ccccc3)c3ccccc23)cc1,,12.6 µM (active)
O=C1C2ON(c3ccccc3)C(c3ccncc3)C2C(=O)N1c1ccccc1 (stereo not drawn),,14.1 µM (active)
